Assay outcomes from PubChem.
In the library only some 2% were active in any assay of this set; here they are far more common.
ID4 SMM – binds human ID4 protein on microarray; P47928; AID 624137; small molecule microarray, Flag-ID4 binding, fluorescence F/B; 1.2% of 31,000 active; calls only; call rule not given here;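 further: a binder raises fluorescence above local background on the spot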
Target sequence (P47928 whole entry, looked up): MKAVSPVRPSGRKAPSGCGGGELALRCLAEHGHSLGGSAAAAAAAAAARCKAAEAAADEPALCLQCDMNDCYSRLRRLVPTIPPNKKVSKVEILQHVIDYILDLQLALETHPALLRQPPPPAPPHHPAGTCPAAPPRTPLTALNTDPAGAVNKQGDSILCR
STK33 kin inh – inhibitors of human STK33 kinase; Q9BYT3; ADP-Glo luminescence, MBP substrate; inhibition, % at 12.5 µM; 0.44% of 27,000 active; AID 2322; in the data active means inhibition above about 20%
mut p53 react – restores mutant p53 pathway signaling in SW480 cells | activation, % at 9.98 µM | 1.5% of 28,000 active | AID 624151 | SW480 PUMA-promoter luciferase, p53 mutant reactivation; in the data active means activation above about 52%
Numbers without * were called inactive; i = inactive; / = not tested or not shown.

SMILES	ID4 SMM	STK33 kin inh	mut p53 react
CN1CCN(CC(=O)Nc2ccc(Br)cc2C(=O)c2ccccc2)CC1	i	0.1	-0.3
C/C=C\C(=O)O[C@@H]1C[C@H]2O[C@@H]3C=C(C)C(=O)C[C@]3(C)[C@]1(C)[C@]21CO1	/	1.2	/
Oc1ccc2c3c1OC1c4[nH]c5c(c4CC4(O)C(C2)N(CC2CC2)CCC314)CC1(O)C2Cc3ccc(O)c4c3C1(CCN2CC1CC1)C5O4 (stereo unspecified)	/	/	-1.0
CCc1ccc(NC2=NCCS2)cc1	i	/	61.2*
CCC(C)(O)C(=O)O[C@H]1C(=O)O[C@@H]2C[C@H]3C(C)=CC(=O)[C@@H](O)[C@]3(C)[C@H]3[C@@]4(O)OC[C@]32[C@@H]1[C@@H](C)[C@H]4O (stereo partly specified)	/	-3.2	/
Clc1ccc(C2=CCCC3CCC2N3)cn1 (stereo unspecified)	i	/	7.2
CCn1cnc2c(Nc3cccc(Cl)c3)nc(N[C@@H]3CCCC[C@@H]3N)nc21	/	62.5*	-62.7
CCCCC/C=C/C/C=C/C/C=C/C/C=C/CCCC(=O)Nc1ccc(O)cc1	i	/	-20.5
CC(C)(O)/C=C/C(=O)[C@](C)(O)C1[C@H](O)C[C@@]2(C)[C@@H]3CC=C4C(CC(=O)C(=O)C4(C)C)[C@]3(C)C(=O)C[C@@]12C (stereo partly specified)	i	/	-60.2
NCC(=O)Nc1ccc(Br)cc1C(=O)c1ccccc1	i	2.7	112.6*
Oc1cc2c(cc1O)C1c3ccccc3CNC1CC2 (stereo unspecified)	/	/	-2.9
CN[C@@H]1C[C@@]2(C)O[C@@H]([C@@H]1OC)n1c3ccccc3c3c4c(c5c6ccccc6n2c5c31)C(=O)NC4	/	130.7*	/
